In PubChem BioAssay AID1159580 (chemical genetic matrix, 2015):
In all, about 5,500 compounds went through this assay and about 2,000 (36%) were called active. Roughly 18% stayed inconclusive and do not appear here. No stated cut-off is given here; in the data, active means normalized growth mostly below about 0.91 (no sharp cut-off); inconclusive means no clear call, values can overlap the other calls; inactive means mostly above about 0.92. This is one part of the list.

Test: chemical genetic growth profiling, strain panel (AID 1159580);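 further: tested at 20 µM; growth read once vehicle control cultures reached saturation at 30 °C; 1 = growth at the plate median or of vehicle wells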
Conditions: growth OD

Measured: normalized growth

CC(=O)O[C@H]1CC[C@@]2(C)C(=CC(=O)C3C4CCC(C(C)CCCC(C)C)[C@@]4(C)CCC32)C1 (stereo not given in full)
inactive: S. cerevisiae deletion strains, locus YJL187C, strain SWE1, stronger effect = lower value 0.991 | S. cerevisiae deletion strains, locus YJR043C, strain POL32, stronger effect = lower value 1.01 | S. cerevisiae deletion strains, locus YJR075W, strain HOC1, stronger effect = lower value 1 | S. cerevisiae deletion strains, locus YKL009W, strain mrt4, stronger effect = lower value 1.04 | S. cerevisiae deletion strains, locus YKL068W, stronger effect = lower value 1 | S. cerevisiae deletion strains, locus YKL085W, strain MDH1 (second series), stronger effect = lower value 1 | S. cerevisiae deletion strains, locus YKL085W, strain MDH1, stronger effect = lower value 1 | S. cerevisiae deletion strains, locus YKL160W, strain elf1, stronger effect = lower value 0.996 | S. cerevisiae deletion strains, locus YKR001C, strain vps1, stronger effect = lower value 1.03 | S. cerevisiae deletion strains, locus YKR026C, strain gcn3, stronger effect = lower value 0.994 | S. cerevisiae deletion strains, locus YKR091W, strain srl3, stronger effect = lower value 0.994 | S. cerevisiae deletion strains, locus YLL001W, strain dnm1, stronger effect = lower value 0.984 | S. cerevisiae deletion strains, locus YLL026W, stronger effect = lower value 1 | S. cerevisiae deletion strains, locus YLL041C, strain sdh2, stronger effect = lower value 0.993 | S. cerevisiae deletion strains, locus YLR027C, strain aat2, stronger effect = lower value 1 | S. cerevisiae deletion strains, locus YLR039C, strain RIC1, stronger effect = lower value 1.03 | S. cerevisiae deletion strains, locus YLR058C, strain SHM2, stronger effect = lower value 0.999 | S. cerevisiae deletion strains, locus YLR102C, strain apc9, stronger effect = lower value 0.975 | S. cerevisiae deletion strains, locus YLR221C, strain rsa3, stronger effect = lower value 0.983 | S. cerevisiae deletion strains, locus YLR258W, strain gsy2, stronger effect = lower value 1.01 | S. cerevisiae deletion strains, locus YLR262C, strain YPT6 (second series), stronger effect = lower value 0.996 | S. cerevisiae deletion strains, locus YLR262C, strain YPT6, stronger effect = lower value 1.02 | S. cerevisiae deletion strains, locus YLR268W, strain sec22, stronger effect = lower value 1.02 | S. cerevisiae deletion strains, locus YLR320W, strain mms22, stronger effect = lower value 0.991 | S. cerevisiae deletion strains, locus YLR330W, strain CHS5, stronger effect = lower value 1 | S. cerevisiae deletion strains, locus YLR342W, strain FKS1 (second series), stronger effect = lower value 1.03 | S. cerevisiae deletion strains, locus YLR342W, strain FKS1, stronger effect = lower value 0.993 | S. cerevisiae deletion strains, locus YLR357W, strain rsc2, stronger effect = lower value 0.983 | S. cerevisiae deletion strains, locus YLR370C, strain arc18, stronger effect = lower value 0.994 | S. cerevisiae deletion strains, locus YLR371W, strain rom2, stronger effect = lower value 0.977 | S. cerevisiae deletion strains, locus YLR384C, strain iki3, stronger effect = lower value 0.971 | S. cerevisiae deletion strains, locus YLR418C, strain cdc73, stronger effect = lower value 1.02 | S. cerevisiae deletion strains, locus YML016C, strain PPZ1, stronger effect = lower value 1 | S. cerevisiae deletion strains, locus YML032C, strain rad52, stronger effect = lower value 0.985 | S. cerevisiae deletion strains, locus YML120C, strain ndi1, stronger effect = lower value 0.997 | S. cerevisiae deletion strains, locus YML124C, strain tub3, stronger effect = lower value 0.988 | S. cerevisiae deletion strains, locus YMR058W, strain fet3, stronger effect = lower value 1 | S. cerevisiae deletion strains, locus YMR078C, strain ctf18, stronger effect = lower value 0.988 | S. cerevisiae deletion strains, locus YMR125W, strain sto1, stronger effect = lower value 0.997 | S. cerevisiae deletion strains, locus YMR129W, stronger effect = lower value 0.989 | S. cerevisiae deletion strains, locus YMR205C, strain PFK2, stronger effect = lower value 0.993 | S. cerevisiae deletion strains, locus YMR223W, strain ubp8, stronger effect = lower value 0.983 | S. cerevisiae deletion strains, locus YMR231W, strain pep5, stronger effect = lower value 1 | S. cerevisiae deletion strains, locus YMR307W, strain GAS1, stronger effect = lower value 1.07 | S. cerevisiae deletion strains, locus YNL067W, strain RPL9B, stronger effect = lower value 1.01 | S. cerevisiae deletion strains, locus YNL071W, strain lat1, stronger effect = lower value 0.994 | S. cerevisiae deletion strains, locus YNL128W, strain TEP1, stronger effect = lower value 1.04 | S. cerevisiae deletion strains, locus YNL209W, strain ssb2, stronger effect = lower value 0.997 | S. cerevisiae deletion strains, locus YNL233W, strain BNI4, stronger effect = lower value 1.01 | S. cerevisiae deletion strains, locus YNL248C, strain rpa49, stronger effect = lower value 1.01 | S. cerevisiae deletion strains, locus YNL250W, strain rad50, stronger effect = lower value 1 | S. cerevisiae deletion strains, locus YNL271C, strain bni1, stronger effect = lower value 1.01 | S. cerevisiae deletion strains, locus YNL298W, strain CLA4, stronger effect = lower value 1.01 | S. cerevisiae deletion strains, locus YNL307C, strain MCK1, stronger effect = lower value 0.985 | S. cerevisiae deletion strains, locus YNL322C, strain KRE1 (second series), stronger effect = lower value 0.983 | S. cerevisiae deletion strains, locus YNR049C, strain mso1, stronger effect = lower value 0.993 | S. cerevisiae deletion strains, locus YNR052C, strain pop2, stronger effect = lower value 0.975 | S. cerevisiae deletion strains, locus YOL006C, strain TOP1, stronger effect = lower value 1.05 | S. cerevisiae deletion strains, locus YOL012C, strain htz1 0.955 | S. cerevisiae deletion strains, locus YOL147C, strain pex11, stronger effect = lower value 0.982 | S. cerevisiae deletion strains, locus YOR001W, strain rrp6, stronger effect = lower value 1.01 | S. cerevisiae deletion strains, locus YOR061W, strain CKA2, stronger effect = lower value 1.01 | S. cerevisiae deletion strains, locus YOR069W, strain VPS5, stronger effect = lower value 1.01 | S. cerevisiae deletion strains, locus YOR070C, strain gyp1, stronger effect = lower value 0.987 | S. cerevisiae deletion strains, locus YOR080W, strain dia2, stronger effect = lower value 0.996 | S. cerevisiae deletion strains, locus YOR083W, strain WHI5, stronger effect = lower value 0.98 | S. cerevisiae deletion strains, locus YOR106W, strain vam3, stronger effect = lower value 1.01 | S. cerevisiae deletion strains, locus YOR136W, strain idh2, stronger effect = lower value 0.995 | S. cerevisiae deletion strains, locus YOR144C, strain elg1, stronger effect = lower value 0.99 | S. cerevisiae deletion strains, locus YOR184W, strain ser1, stronger effect = lower value 0.998 | S. cerevisiae deletion strains, locus YOR265W, strain rbl2, stronger effect = lower value 1 | S. cerevisiae deletion strains, locus YOR270C, strain vph1, stronger effect = lower value 0.968 | S. cerevisiae deletion strains, locus YOR290C, strain snf2, stronger effect = lower value 0.974 | S. cerevisiae deletion strains, locus YOR316C, strain cot1, stronger effect = lower value 0.977 | S. cerevisiae deletion strains, locus YPL051W, strain arl3, stronger effect = lower value 1 | S. cerevisiae deletion strains, locus YPL078C, strain atp4, stronger effect = lower value 0.995 | S. cerevisiae deletion strains, locus YPL106C, strain sse1, stronger effect = lower value 0.978 | S. cerevisiae deletion strains, locus YPL240C, strain hsp82, stronger effect = lower value 0.993 | S. cerevisiae deletion strains, locus YPL241C, strain CIN2, stronger effect = lower value 1 | S. cerevisiae deletion strains, locus YPR119W, strain clb2, stronger effect = lower value 0.982 | S. cerevisiae deletion strains, locus YPR141C, strain kar3, stronger effect = lower value 0.993 | S. cerevisiae deletion strains, locus YPR163C, strain tif3, stronger effect = lower value 0.981 | S. cerevisiae deletion strains, locus YPR167C, strain met16, stronger effect = lower value 0.984 | S. cerevisiae deletion strains, strain wtn01, stronger effect = lower value 1.05 | S. cerevisiae strains, strain wild type, stronger effect = lower value 1.01
